TbREL1 primary: TbREL1 inhibition, primary screen | P86926 | TbREL1 RNA ligation, FRET fluorescence | inhibition, % at 9.66 µM | hit rate 0.49% among 89,000;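 active means inhibition above the mean inhibition across all screened compounds plus 3 SD, cut at about 11% in these data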
Target sequence (P86926 whole entry, looked up): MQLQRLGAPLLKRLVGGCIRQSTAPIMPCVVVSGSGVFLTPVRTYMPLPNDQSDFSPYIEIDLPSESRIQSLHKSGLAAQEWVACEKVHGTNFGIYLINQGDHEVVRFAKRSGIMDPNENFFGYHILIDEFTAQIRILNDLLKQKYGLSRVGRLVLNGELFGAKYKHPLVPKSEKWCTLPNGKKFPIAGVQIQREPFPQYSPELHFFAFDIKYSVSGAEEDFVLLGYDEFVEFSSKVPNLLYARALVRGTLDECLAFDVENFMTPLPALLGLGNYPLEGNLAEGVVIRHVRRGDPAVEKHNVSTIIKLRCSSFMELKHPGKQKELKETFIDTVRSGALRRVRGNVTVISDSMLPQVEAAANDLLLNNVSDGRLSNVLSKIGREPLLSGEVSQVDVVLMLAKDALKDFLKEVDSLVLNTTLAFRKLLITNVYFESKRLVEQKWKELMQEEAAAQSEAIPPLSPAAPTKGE
TbREL1 conf: TbREL1 inhibition, confirmation; AID 1117282; TbREL1 RNA ligation, FRET fluorescence; inhibition, % at 9.66 µM; shares compounds with TbREL1 primary; hit rate 37% among 390;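 active means mean inhibition across replicates above a set limit taken from the earlier primary screen, cut at about 11% in these data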
Large screens that a line does not name were inactive (follow-up assays come after a bar, where shown); ! = a repeat was not active. The full list was thinned out, with hits kept by preference.

O=C(O)CCc1ccc(-c2ccc(F)cc2)n1CCC(=O)O	TbREL1 primary 34.5 | TbREL1 conf inactive
c1ccc(CNc2nc(NCCc3ccncc3)c3sccc3n2)cc1	none
CCN(CC)C(=O)O[C@H]1CC[C@@]23CCCN2C(=O)CCC[C@H]3C1	none
Cn1cccc1C(=O)N1CCN(S(=O)(=O)c2ccc(F)cc2)CC1	none
CCOC(=O)C1CCCN(S(=O)(=O)c2cc3c(cc2Br)CCN3C(=O)CC)C1 (stereo not given)	none
CC(C)(C)c1ccc(C(=O)Nc2cc(Cl)c(Cl)cc2C(=O)O)cc1	none
O=C(CSc1nnc(COc2ccccc2)n1Cc1ccco1)Nc1ccc2c(c1)OCO2	none
COc1ccc(CNC2CCC23CCC(C)CC3)cc1OC (stereo not given)	none
COCCN=c1scc(-c2ccco2)n1/N=C/c1ccc(O)c(O)c1O	none
C[C@H]1[C@@H](N(C)CC2CCCCC2)CC[C@@]23CCCN2C(=O)CCC[C@@H]13	none
COc1ccc(C[C@H]2CN3C(=NC[C@@H]3Cc3ccccc3)N2CCNC(=O)CCC2CCCCC2)cc1	TbREL1 primary 20.9 | TbREL1 conf 17.8
COc1ccc(-c2cc(-c3nnc4sc(Cc5cccs5)nn34)[nH]n2)cc1	none
O=C(O)c1cc(N2C(=O)C=CC2=O)cc(N2C(=O)C=CC2=O)c1	TbREL1 primary 85 | TbREL1 conf 30
C(C#CCCCCCCCCC[n+]1ccccc1)#CCCCCCCCCC[n+]1ccccc1	TbREL1 primary 11.4 | TbREL1 conf 24.1
Oc1ccc(CNc2ccccc2Br)c2cccnc12	TbREL1 primary 14.2 | TbREL1 conf inactive
Cc1n[nH]c(C)c1S(=O)(=O)NCCc1ccccc1F	none
O=C(NC1CCCc2c1cnn2-c1ccc(F)cc1F)c1cccs1 (stereo not given)	none
NC(=O)C1CCN(c2nc(-c3ccc4c(c3)OCCCO4)cs2)CC1	none
COc1ccccc1CNC(=O)COC(=O)CC1CC2CCC1C2 (stereo not given)	none
C=CCc1c(C)nc2cc(-c3ccc(C)cc3)[nH]n2c1=O	none
Cn1c(Cc2cccs2)nnc1SCC(=O)Nc1ccc2cn[nH]c2c1	none
O=C(NCc1ccco1)C1CCCN(S(=O)(=O)c2ccc([N+](=O)[O-])cc2)C1 (stereo not given)	none
Cc1ccc(NC(=S)NNC(=O)CSc2nc3sc4c(c3c(=O)n2-c2ccccc2)CCCC4)cc1	none
Oc1ccc(CNc2cccc(F)c2)c2cccnc12	none
COC(=O)C1=C(C)N(Cc2ccc(Cl)cc2)C(=S)NC1c1ccc(F)cc1 (stereo not given)	none
CC(CNC(=O)[C@H]1O[C@@H](n2cnc3c(=O)[nH]c(N)nc32)[C@H](O)[C@@H]1O)c1ccccc1 (stereo not given in full)	none
CCN(C(=O)COC(=O)c1ccc(Sc2ncn[nH]2)c([N+](=O)[O-])c1)c1ccccc1C	none
CSc1ccccc1NC(=O)CN(C)CC(=O)Nc1ccccc1F	TbREL1 primary 12 | TbREL1 conf inactive
CSc1ccccc1NC(=O)CN(C)Cc1ccc(Br)cc1	none
Cc1ccc(S(=O)(=O)c2cc(Nc3ccccc3)ccc2O)cc1	none
CSc1ccccc1NC(=O)CN(C)C(C)C(=O)Nc1ccc(C#N)cc1 (stereo not given)	none
COc1ccc(-n2c(SCC(=O)Nc3cc(C)c(NC(=O)c4ccccc4)cc3OC)nnc2-c2ccccc2F)cc1	none
COc1cccc(-c2nnc(SCC(=O)Nc3ccc(Oc4ccccc4)cc3)n2Cc2ccco2)c1	none
COc1cccc(CN(C)C(=O)[C@H]2O[C@@H](n3cnc4c(=O)[nH]c(N)nc43)[C@H](O)[C@@H]2O)c1	TbREL1 primary 14 | TbREL1 conf 19
Cc1c(C(=O)NCc2ccccc2C(F)(F)F)sc(=O)n1Cc1cccc(C(F)(F)F)c1	none
Cc1nc2cc(-c3ccsc3-n3c(C)ccc3C)[nH]n2c(=O)c1Cl	TbREL1 primary 26.6 | TbREL1 conf inactive
CCCCNC(=O)C[C@H]1C[C@@]2(C(=O)OC)C(=C[C@H](C(C)C)O[C@@H]2C2CC2)N(CCc2ccc(OC)c(OC)c2)C1=O	none
COC(=O)C1=C(C)N(Cc2ccccc2)C(=NCCc2c[nH]c3ccccc23)N[C@H]1c1cccc(F)c1	none
COc1ccc(C[C@H]2CN3C(=NC[C@@H]3C(C)C)N2C[C@H](C)NC(=O)c2ccc(C)c(Br)c2)cc1	TbREL1 primary 13 | TbREL1 conf 20
CCC(CC)NC(=O)O[C@H]1CC[C@@]23CCCN2C(=O)CCC[C@H]3C1	none
CCOc1ccc(-n2c(SCc3ccc(C#N)cc3)nnc2-c2ccco2)cc1	none
CNc1nc(NCc2ccccc2)c2sccc2n1	none
Fc1ccc(NC(=S)Nc2ccc3nccnc3c2)cc1	TbREL1 primary 12.9 | TbREL1 conf inactive
CSc1ccccc1NC(=O)CN(C)CC(=O)Nc1c(F)cccc1F	TbREL1 primary 16 | TbREL1 conf inactive
CCOc1cc(C(=O)Nc2ccc(S(=O)(=O)Nc3cc(C)on3)cc2)cc(OCC)c1OCC	TbREL1 primary 61 | TbREL1 conf inactive
Cc1ccc(C(=O)N[C@@H](C)CN2C3=NC[C@H](C(C)C)N3C[C@H]2Cc2ccc(O)cc2)cc1Br	none
Oc1ccc(Oc2ccccc2F)c2cccnc12	none
O=[N+]([O-])c1ccc2nc(COCc3nc4ccccc4[nH]3)[nH]c2c1	none
O=C(Nc1nc2ccccc2s1)c1ccc(Cl)s1	none
CC(C)C[C@H]1CN=C(Nc2ccccc2)N1CCC1CCCC1	none
O=Cc1cn(-c2ccccc2)nc1-c1cc2ccccc2oc1=O	none

From PubChem BioAssay
